Data published in PubChem BioAssay (NCATS).
Inconclusive results are not listed. Where a call stands in place of a potency, no number is given. Calls of active or inactive are those of the source. Unless noted, the call rests on the fitted dose curve.

What was measured:
[1] = qHTS for Inhibitors of the Functional Ribonucleoprotein Complex (vRNP) of Lassa (LASV) Arenavirus: LASV Primary Screen - GLuc reporter signal (AID 1347082; calls by dose curve; tested in HEK293 reporter line; further: nearly all actives have a fitted effect of over 60% in size)
[2] = qHTS for Inhibitors of the Functional Ribonucleoprotein Complex (vRNP) of Lassa (LASV) Arenavirus: Viability assay - alamar blue signal for LASV Primary Screen (AID 1347083; calls by dose curve; tested in HEK293 reporter line; further: nearly all actives have a fitted effect of over 80% in size)
[3] = qHTS for Inhibitors of the Functional Ribonucleoprotein Complex (vRNP) of Lymphocytic Choriomeningitis Arenaviruses (LCMV): Viability assay - alamar blue signal for LCMV Primary Screen (AID 1347085; calls by dose curve; tested in HEK293 reporter line; further: nearly all actives have a fitted effect of over 80% in size)
[4] = target: Nucleoprotein (Lymphocytic choriomeningitis virus (strain Armstrong)) (UniProt P09992); test: qHTS for Inhibitors of the Functional Ribonucleoprotein Complex (vRNP) of Lymphocytic Choriomeningitis Arenaviruses (LCMV): LCMV Primary Screen - GLuc reporter signal (AID 1347086); further: nearly all actives have a fitted effect of over 70% in size
Sequence of Nucleoprotein (Lymphocytic choriomeningitis virus (strain Armstrong)) (P09992 whole entry, looked up): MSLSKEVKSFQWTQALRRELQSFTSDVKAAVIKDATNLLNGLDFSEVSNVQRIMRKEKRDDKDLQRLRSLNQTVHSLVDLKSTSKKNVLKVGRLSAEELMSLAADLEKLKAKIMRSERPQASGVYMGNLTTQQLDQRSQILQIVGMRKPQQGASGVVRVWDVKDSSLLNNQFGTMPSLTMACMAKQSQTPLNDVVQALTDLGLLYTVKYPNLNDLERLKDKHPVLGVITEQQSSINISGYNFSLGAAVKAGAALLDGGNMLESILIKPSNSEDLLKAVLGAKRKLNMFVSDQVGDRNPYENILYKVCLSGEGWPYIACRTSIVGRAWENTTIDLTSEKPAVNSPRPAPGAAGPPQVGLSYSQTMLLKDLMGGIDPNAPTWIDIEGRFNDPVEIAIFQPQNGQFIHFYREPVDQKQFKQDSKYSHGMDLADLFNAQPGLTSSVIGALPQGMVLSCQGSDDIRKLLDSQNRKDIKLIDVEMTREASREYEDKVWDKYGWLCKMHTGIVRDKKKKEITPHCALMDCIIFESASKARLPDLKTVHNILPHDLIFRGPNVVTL
Potency means the concentration at half of the fitted maximal effect.

Structure (SMILES) | Potency [1] | Potency [2] | Potency [3] | Potency [4]
CCn1ccc(NS(=O)(=O)c2ccc(N)cc2)nc1=O | inactive | inactive | inactive | inactive
NS(=O)(=O)c1ccc(Cl)c(S(N)(=O)=O)c1 | inactive | inactive | inactive | inactive
CO[C@]12C[C@@H](COC(=O)c3cncc(Br)c3)CN(C)[C@@H]1Cc1cn(C)c3cccc2c13 | inactive | inactive | inactive | inactive
CC(=O)OCC(=O)[C@@]1(O)[C@H](OC(C)=O)C[C@H]2[C@@H]3CCC4=CC(=O)C=C[C@]4(C)[C@@]3(F)[C@@H](O)C[C@@]21C | inactive | inactive | inactive | inactive
CC(C)(C)NC[C@H](O)COc1nsnc1N1CCOCC1 | inactive | inactive | inactive | inactive
O=C(O)c1ccc(S(=O)(=O)N(Cl)Cl)cc1 | inactive | inactive | inactive | inactive
CCCc1c(OCCCCc2nn[nH]n2)ccc(C(C)=O)c1O | inactive | inactive | inactive | inactive
NC(=O)NC1NC(=O)NC1=O (configuration not stated) | inactive | inactive | inactive | inactive
NCCc1ccn[nH]1 | inactive | inactive | inactive | inactive
CCCCOC(=O)c1ccc(O)cc1 | inactive | inactive | inactive | inactive
CC(=O)Nc1ncc([N+](=O)[O-])s1 | inactive | inactive | inactive | inactive
C[C@]12C=CC(=O)C=C1CC[C@@H]1[C@@H]2[C@@H](O)C[C@@]2(C)[C@H]1CC[C@]2(O)C(=O)CO | inactive | inactive | inactive | inactive
CCN1CCC[C@H]1CNC(=O)c1c(OC)ccc(Br)c1OC | inactive | inactive | inactive | inactive
Cc1ncc(CO)c(CO)c1O | inactive | inactive | inactive | inactive
COc1cc(C(=O)N2CCOCC2)cc(OC)c1OC | inactive | inactive | inactive | inactive
CC1(C)O[C@@H]2C[C@H]3[C@@H]4C[C@H](F)C5=CC(=O)C=C[C@]5(C)[C@@]4(F)[C@@H](O)C[C@]3(C)[C@]2(C(=O)CO)O1 | inactive | inactive | inactive | inactive
CC(=O)O[C@@H]1CC2C3CCc4cc(OC(=O)c5ccccc5)ccc4C3CCC2(C)[C@H]1OC(C)=O (some centres not stated) | inactive | inactive | inactive | inactive
CCc1cccc(CC)c1NC(=O)CN(CC(=O)O)CC(=O)O | inactive | inactive | inactive | inactive
C[C@](N)(Cc1ccc(O)cc1)C(=O)O | inactive | inactive | inactive | inactive
CN1CCN(CC(=O)N2c3ccccc3C(=O)Nc3cccnc32)CC1 | inactive | inactive | inactive | inactive
CNCC(O)c1ccc(O)c(O)c1 (configuration not stated) | inactive | inactive | inactive | inactive
CCOc1nc2cccc(C(=O)O)c2n1Cc1ccc(-c2ccccc2-c2nn[nH]n2)cc1 | inactive | inactive | inactive | inactive
C=CC(N)CCC(=O)O (configuration not stated) | inactive | inactive | inactive | inactive
S=P(N1CC1)(N1CC1)N1CC1 | inactive | inactive | inactive | inactive
OC[C@@H](O)[C@@H](O[C@@H]1O[C@H](CO)[C@H](O)[C@H](O)[C@H]1O)[C@H](O)[C@@H](O)CO | inactive | inactive | inactive | inactive

Structure (SMILES) | Potency [1] | Potency [2] | Potency [3] | Potency [4]
O=C(NCC1CCCCN1)c1cc(OCC(F)(F)F)ccc1OCC(F)(F)F (configuration not stated) | inactive | – | – | inactive
CC(=O)N1CCN(c2ccc(OC[C@H]3CO[C@](Cn4ccnc4)(c4ccc(Cl)cc4Cl)O3)cc2)CC1 | – | inactive | inactive | inactive
CN(C)c1ccc2nc3ccc(=[N+](C)C)cc-3sc2c1 | 9.68 µM (active) | – | 24.3 µM (active) | 6.85 µM (active)
CCOC(=O)c1ccc(N)cc1 | inactive | – | – | inactive
CC(C=CC1=C(C)CCCC1(C)C)=CC=CC(C)=CC(=O)O | inactive | – | 0.544 µM (active) | inactive
CCCc1ccc(OCC(=O)N2CCN(C(=O)COc3ccc(CCC)cc3OC)CC2)c(OC)c1 | – | – | inactive | inactive
Cc1cc(O)c2ccccc2c1O | inactive | – | inactive | inactive
COc1cc(NS(C)(=O)=O)ccc1Nc1c2ccccc2nc2ccccc12 | – | 2.51 µM (active) | – | 5.62 µM (active)
N#C[C@H]1C[C@H]2C[C@@H]2N1C(=O)[C@@H](N)C12CC3CC(CC(O)(C3)C1)C2 | inactive | inactive | – | inactive
Nc1nc(Cl)nc2c1ncn2[C@H]1C[C@H](O)[C@@H](CO)O1 | inactive | – | 8.63 µM (active) | –
CCCC(=O)O[C@]1(C(=O)CO)CC[C@H]2[C@@H]3CCC4=CC(=O)CC[C@]4(C)[C@H]3[C@@H](O)C[C@@]21C | inactive | inactive | – | inactive
Nc1ncn([C@H]2C[C@H](O)[C@@H](CO)O2)c(=O)n1 | inactive | – | – | inactive
O=C1CN(/N=C/c2ccc([N+](=O)[O-])o2)C(=O)N1 | inactive | inactive | – | inactive
COc1cc2nc(Cl)nc(N)c2cc1OC | inactive | – | inactive | –
CCCCCCNC(=O)n1cc(F)c(=O)[nH]c1=O | inactive | 43.2 µM (active) | – | inactive
O=C(N/N=C/c1ccc([N+](=O)[O-])o1)c1ccc(O)cc1 | – | – | 25.1 µM (active) | –
CNCCCCOc1ccccc1Cc1ccccc1 | – | – | inactive | inactive
CC12CCC(CC1)C(C)(C)O2 | inactive | inactive | inactive | inactive
C=CC[C@@H]1C=C(C)C[C@H](C)C[C@H](OC)[C@H]2O[C@@](O)(C(=O)C(=O)N3CCCC[C@H]3C(=O)O[C@H](C(C)=C[C@@H]3CC[C@H](O)[C@H](OC)C3)[C@@H](C)[C@@H](O)CC1=O)[C@@H](C)C[C@@H]2OC | inactive | – | – | 30.6 µM (active)
CC(=O)OC[C@H]1O[C@@H](n2ncc(=O)[nH]c2=O)[C@H](OC(C)=O)[C@@H]1OC(C)=O | – | – | inactive | inactive
CO[C@H]1C[C@@H]2CC[C@@H](C)[C@@](O)(O2)C(=O)C(=O)N2CCCC[C@@H]2C(=O)O[C@H]([C@H](C)C[C@@H]2CC[C@H](OCCO)[C@H](OC)C2)CC(=O)[C@H](C)C=C(C)[C@@H](O)[C@@H](OC)C(=O)[C@H](C)C[C@H](C)C=CC=CC=C1C | – | 0.0086 µM (active) | 0.0769 µM (active) | 0.544 µM (active)
CNC(=O)c1ccccc1Sc1ccc2c(/C=C/c3ccccn3)n[nH]c2c1 | inactive | – | inactive | inactive
Nc1ccc(C(=O)Nc2ccccc2N)cc1 | inactive | – | – | inactive
Cc1cccc(C)c1OCC(=O)N[C@@H](Cc1ccccc1)[C@@H](O)C[C@H](Cc1ccccc1)NC(=O)[C@H](C(C)C)N1CCCNC1=O | inactive | – | – | 38.5 µM (active)
Cc1c(N)nc([C@H](CC(N)=O)NC[C@H](N)C(N)=O)nc1C(=O)N[C@H](C(=O)N[C@H](C)[C@@H](O)[C@H](C)C(=O)N[C@H](C(=O)NCCc1nc(-c2nc(C(=O)NCCCCN=C(N)N)cs2)cs1)[C@@H](C)O)[C@@H](O[C@@H]1O[C@@H](CO)[C@@H](O)[C@H](O)[C@@H]1O[C@H]1O[C@H](CO)[C@@H](O)[C@H](OC(N)=O)[C@@H]1O)c1cnc[nH]1 | inactive | inactive | – | inactive
